This note sets out measurements from PubChem BioAssay (NCATS).

Test [1] is described as follows: qHTS for Inhibitors of Cell Surface uPA Generation: Validation Assay (AID 493164).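 Note: RAW 264.7 macrophage cells exposed to compound for 18 h; 0% is about no effect.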 In short, it runs like this:
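Compounds are titrated over seven points (2.45 nM–38.3 uM final) onto pre-plated RAW 264.7 cells and incubated for 18 h. Retained intracellular ATP, measured with ATP-Lite, indicates blocked lethal factor entry.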

Test [2] deals with Galactokinase (Homo sapiens) (UniProt P51570). Kind of test: qHTS Validation Assay for Inhibitors of Human Galactokinase (GALK) (AID 493189). Note: 0% is about no effect. In short, it runs like this: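 GALK (5 nM) with 35 uM ATP and 100 uM galactose in HEPES pH 8.0 with MgCl2, NaCl, DTT and BSA. Reaction ran 1 h at room temperature. Residual ATP read by Kinase-Glo Plus luminescence.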
Chain of Galactokinase (Homo sapiens) (P51570 whole entry, looked up): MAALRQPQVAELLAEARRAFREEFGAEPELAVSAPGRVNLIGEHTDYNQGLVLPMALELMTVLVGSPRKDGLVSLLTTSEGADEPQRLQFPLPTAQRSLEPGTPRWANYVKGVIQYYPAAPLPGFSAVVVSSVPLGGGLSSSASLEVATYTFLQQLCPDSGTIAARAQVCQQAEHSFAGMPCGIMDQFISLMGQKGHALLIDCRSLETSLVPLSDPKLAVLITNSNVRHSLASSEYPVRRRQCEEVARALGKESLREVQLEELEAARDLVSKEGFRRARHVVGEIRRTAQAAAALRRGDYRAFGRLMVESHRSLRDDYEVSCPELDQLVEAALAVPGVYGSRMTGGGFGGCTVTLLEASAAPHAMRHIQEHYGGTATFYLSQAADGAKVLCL
A general note: In qHTS, concentration-response curves come from the screen itself.

Test [3] is described as follows: Validation screen for small molecules that induce DNA re-replication in SW480 colon adenocarcinoma cells (AID 504364). Note: 0% is about no effect. In short, it runs like this: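 Hoechst-stained SW480 nuclei, imaged at 405 nm excitation after 48 hr compound exposure, were counted for elevated DNA content as the re-replication signal.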
Test [4] has as its target Peptidyl-prolyl cis-trans isomerase NIMA-interacting 1 (Homo sapiens) (UniProt Q13526). Kind of test: qHTS Validation Assay to Find Inhibitors of Pin1 (AID 504536; active = well fitted inhibition curve with a large enough effect in the polarisation, with a control signal flat, not every such curve was filed as active; the % refers to the polarisation;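 note: 0% = full Pin1 enzyme wells and -100% = no-enzyme wells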). In short, it runs like this:
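Fluorescence polarization competition: compounds (titration) displace HiFluor-488-labeled Pin1-1b peptide from Pin1 (0.3 uM final) in pH 7.5 HEPES buffer with DTT, 10 min at room temperature; %Activity normalized to no-enzyme wells, curves fitted.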

Test [5] addresses Phosphoglycerate kinase, glycosomal (Trypanosoma brucei brucei) (UniProt P07378). The test can be described thus: qHTS Validation Assay to Find Inhibitors of Phosphoglycerate Kinase (AID 504547).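 Note: control wells lack PGK and mark full inhibition.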 In short, it runs like this: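 Compounds are pinned into the substrate/PGK mixture, and GAPDH (100nM final) is added to start the reaction by producing 1,3-BPG. After 60 minutes at room temperature, Kinase-Glo Plus is added and luminescence is measured 10 minutes later.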

Test [6] concerns the target phosphoglycerate mutase (Leishmania major) (UniProt Q4Q090). Kind of test: qHTS Validation Assay to Find Inhibitors of Phosphoglycerate Mutase (AID 504548).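 Note: end-point luminescence from Kinase-GloPlus after the PGAM reaction; series mostly up to about 58 µM; % is set by controls: 0 for no effect and ±100 for the full control effect.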 In short, it runs like this: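 L. major PGAM (1.25nM final) was added to substrate buffer and pinned compound, incubated 45 minutes at room temperature, then Kinase-GloPlus added; luminescence read after 10 minutes. Buffer: 100 mM TEA pH 7.6, 5 mM MgCl2, 0.01% Tween-20.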

A short description of test [7]: Inducers of the Endoplasmic Reticulum Stress Response (ERSR) in human glioma: Validation (AID 504836). Note: 0% is about no effect. In short, it runs like this: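 Stably transfected U87-MG glioma cells carrying a GRP78-based luciferase sensor; 16 h compound incubation. Luminescence end-point read 10 min after Bright-Glo addition at room temperature.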
The nature of test [8]: qHTS for Inhibitors of ATXN expression: Validation of Cytotoxic Assay (AID 588349). Note: potency is the fitted concentration of half-maximal effect. In short, it runs like this:
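Toxicity of test compounds toward HEK293 cells is scored from cellular ATP content measured by CellTiter Glo. Cells receive titrated doses and incubate 72 hr at 37 degrees C beforehand.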

A short description of test [9]: qHTS for Inhibitors of ATXN expression: Validation (AID 588378). Note: nearly all actives have a fitted effect of over 75% in size. Note: potency is the fitted concentration of half-maximal effect. The procedure, abridged: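 HEK293 cells carrying ATXN2-firefly luciferase reporter, treated with compound 24 h at 37 °C. Viability read first by CellTiter-Fluor (405/525 nm), then reporter expression by Bright-Glo luminescence; controls were a known ATXN2 expression inhibitor and a luciferase inhibitor.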

Test [10] has as its target DNA dC->dU-editing enzyme APOBEC-3G (Homo sapiens) (UniProt Q9HC16). The test can be described thus: qHTS for inhibitors of Vif-A3G interactions: Validation (AID 588379). Note: 0% is about no effect. The procedure, abridged:
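Yellow fluorescence (Ex 488, Em 500-530) of Vif-coexpressing HeLa A3G-eYFP cells, scanned by Acumen cytometer, reports blocked A3G degradation. Cells plated at 700/well overnight at 37 deg C before compound addition, then a further overnight compound incubation at 37 deg C.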

Test [11] addresses Estrogen receptor (Homo sapiens) (UniProt P03372). Kind of test: qHTS assay for small molecule agonists of estrogen receptor alpha signaling (AID 588514; calls by dose curve;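 note: 0% = vehicle only and 100% = reference agonist; nearly all actives have a fitted effect of over 70% in size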). In short, it runs like this:
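Fluorescence from CCF4 cleavage reports ER-alpha-driven beta-lactamase expression in HEK 293 cells treated 18 hrs at 37 C. Data normalized to 17-beta-estradiol (20 nM) and DMSO, fitted to Hill equation.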

For test [12], the target named is Bile acid receptor (Homo sapiens) (UniProt Q96RI1). Kind of test: qHTS assay for small molecule agonists of farnesoid X receptor signaling (AID 588527; calls by dose curve;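 note: series mostly up to about 77 µM; 0% = vehicle basal and 100% = reference agonist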). The settings on record: HEK293T FXR-UAS-bla, beta-lactamase ratio, 16 h; stronger effect = higher value. The procedure, abridged: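 Agonist-mode beta-lactamase reporter in GeneBLAzer FXR-UAS-bla HEK293T cells, titration up to 92 uM, 16 h exposure at 37 C, CCF4 fluorescence. Response scaled to DMSO (0%) and 100 uM chenodeoxycholic acid (100%), then Hill-fitted for EC50 and efficacy.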
Chain of Bile acid receptor (Homo sapiens) (Q96RI1 whole entry, looked up): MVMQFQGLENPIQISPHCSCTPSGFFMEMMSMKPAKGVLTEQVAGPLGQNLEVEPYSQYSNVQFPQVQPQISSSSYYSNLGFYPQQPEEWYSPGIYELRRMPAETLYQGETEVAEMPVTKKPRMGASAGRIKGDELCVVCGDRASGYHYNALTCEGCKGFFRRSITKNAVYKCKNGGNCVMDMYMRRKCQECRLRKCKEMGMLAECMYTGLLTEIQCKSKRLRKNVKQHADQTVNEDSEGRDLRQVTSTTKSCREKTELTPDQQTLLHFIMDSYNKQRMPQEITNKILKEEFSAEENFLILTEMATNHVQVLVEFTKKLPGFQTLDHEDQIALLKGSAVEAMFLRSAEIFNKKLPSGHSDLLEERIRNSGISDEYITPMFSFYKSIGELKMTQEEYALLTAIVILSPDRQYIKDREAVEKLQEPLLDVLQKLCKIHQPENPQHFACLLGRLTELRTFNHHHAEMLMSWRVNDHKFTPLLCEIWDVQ

In test [13] the target is Glucocorticoid receptor (Homo sapiens) (UniProt P04150). Kind of test: qHTS assay for small molecule agonists of glucocorticoid receptor signaling (AID 588532; active = well fitted curve in the direction sought with a large enough effect in the signal ratio, with a control signal flat; the % refers to the signal ratio;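 note: 100% = dexamethasone at 0.1 µM and 0% = DMSO only wells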). Particulars: HeLa MMTV-bla, beta-lactamase ratio, agonist, 18 h; stronger effect = higher value; percent of dexamethasone control, DMSO zero. The procedure, abridged:
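HeLa GRE-bla reporter cells; 18 h compound exposure at 37 C; 2 h CCF4 loading at room temperature; fluorescence at 460 and 530 nm; EC50 by Hill equation.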

For test [14], the target named is Ubiquitin carboxyl-terminal hydrolase 1 (Homo sapiens) (UniProt O94782). The test can be described thus: Inhibitors of USP1/UAF1: Pilot qHTS (AID 504865).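 Note: rhodamine fluorescence freed from ubiquitin-rhodamine substrate followed over time; top concentration of the series differs between compounds; % is set by controls: 0 for no effect and ±100 for the full control effect; nearly all actives have a fitted effect of over 35% in size.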 The procedure, abridged:
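USP1/UAF1 complex at 1 nM preincubated 15 min at room temperature with compound, then Ub-Rho substrate added at 150 nM final. Fluorescence (480/540 nm) read kinetically in 50 mM HEPES pH 7.8, 0.5 mM EDTA, 1 mM TCEP, 0.1 mg/ml BSA, 0.01% Tween-20.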

Test [15] has as its target Thyrotropin-releasing hormone receptor (Homo sapiens) (UniProt P34981). Kind of test: qHTS for Small Molecule Agonists and Allosteric Enhancers of Human TRH Receptor: Validation Screen for Agonists (AID 493127;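 active = calcium activation more than 3 SD above the typical response in the agonist read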;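 note: intracellular calcium rise by fluo-8 fluorescence before TRH EC20 addition; 0% is about no effect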). The settings on record: TRH receptor agonist cell assay; at 2 µM; stronger effect = higher value. The procedure, abridged:
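Kinetic fluorescence assay of agonist-induced calcium release: overnight-plated TRHR cells, room-temperature fluo-8 loading, baseline then compound addition with per-second reads.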

Test [16] is described as follows: Nrf2 qHTS screen for inhibitors: Validation (AID 493153; active = well fitted inhibition curve with a large enough effect in the main read-out, with a control signal flat, not every such curve was filed as active). The settings on record: Potency: luciferase luminescence; viability change: measured here: cytotoxicity max response. The procedure, abridged: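 In this counterscreened reporter format, each well gives two signals: CellTiter-Fluor fluorescence for cytotoxicity and ARE-luciferase luminescence for Nrf2 function. A549 ARE_Fluc cells in 5% FBS OPTI-MEM were exposed to compound titrations for 18-24 h.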

The target of test [17] is Estrogen receptor (Homo sapiens) (UniProt P03372). The test can be described thus: qHTS assay for small molecule antagonists of estrogen receptor alpha signaling (AID 588513; active = well fitted curve in the direction sought with a large enough effect in the signal ratio, with a control signal flat, not every such curve was filed as active; the % refers to the signal ratio; note: % is set by controls: 0 for no effect and ±100 for the full control effect). In short, it runs like this: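 ER-alpha-UAS-bla GripTite HEK 293 cells in 2% charcoal/dextran-treated FBS medium; compounds titrated (1:2, duplicate), then stimulated with 0.5 nM 17-beta-estradiol for 18 h at 37C. CCF4 beta-lactamase fluorescence; Hill-fit IC50 and efficacy.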
Chain of Estrogen receptor (Homo sapiens) (P03372 whole entry, looked up): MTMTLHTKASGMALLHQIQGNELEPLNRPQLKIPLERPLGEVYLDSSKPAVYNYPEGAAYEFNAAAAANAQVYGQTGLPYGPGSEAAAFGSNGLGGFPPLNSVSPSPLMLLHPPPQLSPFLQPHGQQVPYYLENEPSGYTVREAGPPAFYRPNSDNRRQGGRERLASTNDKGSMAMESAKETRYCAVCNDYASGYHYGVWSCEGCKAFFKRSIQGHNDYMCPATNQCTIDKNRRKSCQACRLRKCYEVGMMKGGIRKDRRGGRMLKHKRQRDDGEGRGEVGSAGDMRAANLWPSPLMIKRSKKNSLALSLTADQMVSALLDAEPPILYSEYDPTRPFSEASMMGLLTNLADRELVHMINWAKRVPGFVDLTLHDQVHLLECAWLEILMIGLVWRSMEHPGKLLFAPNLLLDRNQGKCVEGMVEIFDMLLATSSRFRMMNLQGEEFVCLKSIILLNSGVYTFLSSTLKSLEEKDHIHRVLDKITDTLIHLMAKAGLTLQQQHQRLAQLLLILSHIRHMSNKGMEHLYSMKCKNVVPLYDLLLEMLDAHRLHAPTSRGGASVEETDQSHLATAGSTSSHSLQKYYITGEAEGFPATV

Test [18] deals with Bile acid receptor (Homo sapiens) (UniProt Q96RI1). The test can be described thus: qHTS assay for small molecule antagonists of farnesoid X receptor signaling (AID 588526; calls by dose curve; note: % is set by controls: 0 for no effect and ±100 for the full control effect). The procedure, abridged: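 Antagonist mode: titrated compounds tested against chenodeoxycholic acid stimulation (normalized to 50 uM CDCA and DMSO) in GeneBLAzer HEK293T cells for 16 h. Beta-lactamase read by CCF4 fluorescence; IC50 from Hill fits.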

Inconclusive results are not listed. Calls of active or inactive are those of the source. Unless noted, calls come from the whole dose curve; as a rule, active = well fitted curve in the direction sought with a large enough effect; inconclusive = small, poorly fitted or top-dose-only effect, or another doubt; inactive = no such curve, though single readings can be large; an effect the other way counts as inactive or inconclusive.

Chain of phosphoglycerate mutase (Leishmania major) (Q4Q090 1-553): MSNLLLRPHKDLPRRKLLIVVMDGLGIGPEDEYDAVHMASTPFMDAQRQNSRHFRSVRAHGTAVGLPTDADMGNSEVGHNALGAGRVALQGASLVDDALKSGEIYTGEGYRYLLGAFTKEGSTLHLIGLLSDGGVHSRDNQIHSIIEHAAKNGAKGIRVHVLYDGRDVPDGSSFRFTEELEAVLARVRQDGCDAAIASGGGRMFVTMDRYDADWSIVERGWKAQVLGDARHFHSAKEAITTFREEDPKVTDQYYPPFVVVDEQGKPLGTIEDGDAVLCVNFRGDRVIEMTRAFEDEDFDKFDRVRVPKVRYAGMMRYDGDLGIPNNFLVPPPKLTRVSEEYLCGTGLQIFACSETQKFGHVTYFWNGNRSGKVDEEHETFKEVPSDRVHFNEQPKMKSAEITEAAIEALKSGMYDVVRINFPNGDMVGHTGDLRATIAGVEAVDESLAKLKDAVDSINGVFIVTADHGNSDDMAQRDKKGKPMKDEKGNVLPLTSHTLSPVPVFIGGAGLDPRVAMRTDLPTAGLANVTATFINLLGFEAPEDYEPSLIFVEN
Chain of Ubiquitin carboxyl-terminal hydrolase 1 (Homo sapiens) (O94782 whole entry, looked up): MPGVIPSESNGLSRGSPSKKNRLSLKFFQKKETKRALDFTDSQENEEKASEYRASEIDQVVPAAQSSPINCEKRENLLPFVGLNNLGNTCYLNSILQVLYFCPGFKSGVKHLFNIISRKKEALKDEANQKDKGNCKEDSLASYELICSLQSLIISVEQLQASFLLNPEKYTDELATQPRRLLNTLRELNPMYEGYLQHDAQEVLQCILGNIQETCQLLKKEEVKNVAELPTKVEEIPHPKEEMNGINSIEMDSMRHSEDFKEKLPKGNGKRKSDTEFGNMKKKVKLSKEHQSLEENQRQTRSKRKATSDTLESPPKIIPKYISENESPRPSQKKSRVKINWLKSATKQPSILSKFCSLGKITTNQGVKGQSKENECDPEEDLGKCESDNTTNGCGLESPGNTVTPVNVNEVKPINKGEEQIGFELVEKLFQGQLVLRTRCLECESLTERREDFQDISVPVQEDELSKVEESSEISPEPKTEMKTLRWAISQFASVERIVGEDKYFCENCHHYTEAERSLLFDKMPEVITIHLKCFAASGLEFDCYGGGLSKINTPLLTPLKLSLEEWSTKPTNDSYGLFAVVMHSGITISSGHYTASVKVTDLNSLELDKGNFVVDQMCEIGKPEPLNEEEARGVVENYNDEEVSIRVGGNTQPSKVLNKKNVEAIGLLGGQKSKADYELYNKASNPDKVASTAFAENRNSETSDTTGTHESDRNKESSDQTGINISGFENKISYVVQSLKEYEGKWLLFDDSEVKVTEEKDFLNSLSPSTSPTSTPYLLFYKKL
Chain of Thyrotropin-releasing hormone receptor (Homo sapiens) (P34981 whole entry, looked up): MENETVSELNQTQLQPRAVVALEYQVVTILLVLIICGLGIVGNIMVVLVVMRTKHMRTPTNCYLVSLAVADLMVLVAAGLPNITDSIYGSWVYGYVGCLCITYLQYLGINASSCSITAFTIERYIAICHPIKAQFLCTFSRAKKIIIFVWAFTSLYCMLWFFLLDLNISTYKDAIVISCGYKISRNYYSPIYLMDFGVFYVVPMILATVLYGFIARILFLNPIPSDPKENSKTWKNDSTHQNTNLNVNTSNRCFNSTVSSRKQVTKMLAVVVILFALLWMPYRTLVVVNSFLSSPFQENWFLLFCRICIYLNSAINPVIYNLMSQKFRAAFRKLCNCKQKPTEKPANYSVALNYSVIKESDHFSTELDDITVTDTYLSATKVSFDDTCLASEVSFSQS
Chain of Peptidyl-prolyl cis-trans isomerase NIMA-interacting 1 (Homo sapiens) (Q13526 whole entry, looked up): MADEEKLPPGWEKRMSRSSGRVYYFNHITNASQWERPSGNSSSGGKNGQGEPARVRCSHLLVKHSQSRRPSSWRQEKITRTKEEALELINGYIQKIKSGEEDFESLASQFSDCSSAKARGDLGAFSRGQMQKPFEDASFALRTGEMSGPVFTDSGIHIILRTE
Chain of DNA dC->dU-editing enzyme APOBEC-3G (Homo sapiens) (Q9HC16 whole entry, looked up): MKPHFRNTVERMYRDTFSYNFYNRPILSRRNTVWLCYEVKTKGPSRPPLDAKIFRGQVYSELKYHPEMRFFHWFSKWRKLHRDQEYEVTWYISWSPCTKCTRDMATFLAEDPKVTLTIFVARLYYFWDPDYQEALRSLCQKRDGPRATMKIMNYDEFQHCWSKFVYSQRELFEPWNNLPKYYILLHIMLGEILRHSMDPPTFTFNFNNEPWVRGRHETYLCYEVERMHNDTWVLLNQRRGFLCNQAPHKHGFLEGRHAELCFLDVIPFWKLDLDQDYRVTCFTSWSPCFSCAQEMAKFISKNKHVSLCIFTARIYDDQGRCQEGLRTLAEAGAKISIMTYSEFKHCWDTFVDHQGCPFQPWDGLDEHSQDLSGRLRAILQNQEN
Chain of Phosphoglycerate kinase, glycosomal (Trypanosoma brucei brucei) (P07378 whole entry, looked up): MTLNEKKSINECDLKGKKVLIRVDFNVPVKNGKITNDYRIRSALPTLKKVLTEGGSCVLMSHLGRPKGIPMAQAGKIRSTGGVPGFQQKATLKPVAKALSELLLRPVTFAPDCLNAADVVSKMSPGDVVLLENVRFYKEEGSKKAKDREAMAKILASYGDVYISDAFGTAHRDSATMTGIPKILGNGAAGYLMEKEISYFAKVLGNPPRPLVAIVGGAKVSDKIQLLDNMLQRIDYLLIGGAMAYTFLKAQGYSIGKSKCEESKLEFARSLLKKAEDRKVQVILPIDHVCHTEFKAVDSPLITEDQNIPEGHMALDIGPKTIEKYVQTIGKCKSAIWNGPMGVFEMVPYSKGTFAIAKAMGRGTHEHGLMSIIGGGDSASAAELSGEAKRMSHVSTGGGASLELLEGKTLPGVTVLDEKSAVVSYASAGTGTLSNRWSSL
Chain of Glucocorticoid receptor (Homo sapiens) (P04150 whole entry, looked up): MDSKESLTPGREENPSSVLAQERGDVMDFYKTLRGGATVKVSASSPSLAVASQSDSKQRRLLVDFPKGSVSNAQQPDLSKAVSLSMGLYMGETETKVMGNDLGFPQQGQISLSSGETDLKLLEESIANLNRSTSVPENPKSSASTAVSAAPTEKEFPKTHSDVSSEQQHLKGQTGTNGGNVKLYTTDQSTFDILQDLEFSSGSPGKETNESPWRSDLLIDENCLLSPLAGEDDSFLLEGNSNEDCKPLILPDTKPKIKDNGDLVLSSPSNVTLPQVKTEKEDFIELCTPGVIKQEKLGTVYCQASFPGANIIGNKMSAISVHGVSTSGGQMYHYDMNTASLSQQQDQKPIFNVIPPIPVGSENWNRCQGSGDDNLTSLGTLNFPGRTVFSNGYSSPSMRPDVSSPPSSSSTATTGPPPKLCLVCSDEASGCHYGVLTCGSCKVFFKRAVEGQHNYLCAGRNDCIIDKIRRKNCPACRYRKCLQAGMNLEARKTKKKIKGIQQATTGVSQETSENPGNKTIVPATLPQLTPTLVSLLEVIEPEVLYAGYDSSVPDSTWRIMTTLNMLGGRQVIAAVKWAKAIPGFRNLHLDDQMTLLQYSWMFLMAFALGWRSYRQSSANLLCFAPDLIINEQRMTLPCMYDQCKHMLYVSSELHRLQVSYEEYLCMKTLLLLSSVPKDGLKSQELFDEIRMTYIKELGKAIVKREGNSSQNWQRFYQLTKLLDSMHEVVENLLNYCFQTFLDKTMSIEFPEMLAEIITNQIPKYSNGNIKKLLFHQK

As for `O=c1[nH]c2ccccc2n1C1CCN(CCCC(c2ccc(F)cc2)c2ccc(F)cc2)CC1`, the result in test [1], in [2], in test [6], in test [7] and in test [10] was inactive. The Potency result in [3], in test [4], in test [5], in [8], in test [9] and in test [11] was “inactive” in each case. Moreover, the figures for the activation in [12] and in test [13] were -1.92% (inactive) and 4.7% (inactive), respectively.

Turning to `CC[C@@H](CO)NC(=O)[C@@H]1C=C2c3cccc4[nH]cc(c34)C[C@H]2N(C)C1`, the outcome in test [1], in test [6] and in test [7] was inactive. For the same compound, the Potency entry in [5], in test [14], in test [8] and in [9] was “inactive” throughout.

As for `CN1C[C@H](CNC(=O)OCc2ccccc2)C[C@@H]2c3cccc4c3c(cn4C)C[C@H]21`, in [15], the activation is 7.38% (inactive). Besides, the compound was called inactive in test [1], in test [2], in [6], in [7] and in [10]. Besides, the Potency result in test [5] and in test [14] was “inactive” throughout.

For the compound `CNCC(O)c1ccc(O)cc1` (centres undefined), the activation was 1.12% (inactive) in [15], -1.79% (inactive) in [12] and 9.17% (inactive) in test [13]. Also, the Potency result in [16], in test [3], in test [4], in [5], in test [14] and in test [8] was “inactive” each time. Besides, the Potency entry in [9], in [11] and in test [18] was “inactive” throughout. In addition, in test [16], the viability change was -6.1%. Further, the call in test [1], in [2], in test [6], in test [7] and in test [17] was inactive.

For `CC(C)=CCOc1c2occc2cc2ccc(=O)oc12`, the outcome in [1], in test [6] and in [7] was inactive. In addition, the Potency entry in test [4], in test [5], in test [14], in test [8] and in test [9] was “inactive” throughout.

In the case of `COC[C@H]1OC(=O)c2coc3c2[C@@]1(C)C1=C(C3=O)C2CCC(=O)[C@@]2(C)C[C@H]1OC(C)=O` (some centres undefined), the activation in test [15] is 0.25% (inactive). Further, the outcome in test [2] and in test [6] was inactive. The Potency entry in test [3], in test [5] and in [14] was “inactive” each time.

In the case of `Fc1ccc(C(OCCN2CCN(CCCc3ccccc3)CC2)c2ccc(F)cc2)cc1`, in test [15], the activation is -5.62% (inactive). Besides, the compound was called inactive in test [1], in test [2], in test [6], in test [7] and in [10]. For the same compound, the Potency result in test [4] and in [5] was “inactive” in each case. Moreover, the Potency is 35.5 µM (active) in test [8] and 20 µM (active) in test [9].

As to `CC(CCc1ccccc1)NC(C)C(O)c1ccc(O)cc1` (centres undefined), the compound was called inactive in test [1], in test [2], in test [6] and in test [7]. Also, the Potency result in [3], in test [4], in test [5] and in test [14] was “inactive” throughout.

In the case of `CCCC(C)(COC(N)=O)COC(=O)NC(C)C` (centres undefined), the activation in [15] is -0.188% (inactive). Further, the Potency result in test [16], in test [3], in test [4], in test [5], in [14] and in test [8] was “inactive” in each case. The Potency result in test [9] and in [11] was “inactive” each time. For the same compound, in test [16], the viability change was 5.42%. The compound was classed as inactive in test [1], in [2], in test [6], in [7] and in test [17].

For the compound `CCCN1CCC[C@@H]2Cc3nc(N)ncc3C[C@H]21`, the activation in test [15] was 0.562% (inactive). Also, the outcome in test [1], in [2], in test [6] and in test [7] was inactive. The Potency result in test [3], in [4], in test [5], in [14], in test [8] and in test [9] was “inactive” throughout.
